# A selection: hits, their analogues and other compounds. The true share with any hit is near 17%.
# TDP1 cell CPT: DT40-hTDP1 cell growth loss with CPT | hit rate 12% among 420,000 | Potency, µM (series often up to 46.2 µM), usual class: inhibitors | chicken DT40 Tdp1-/-;hTDP1 cells + 20 nM CPT, ATP luminescence, 48 h | AID 686979; also: nearly all actives have a fitted effect of over 55% in size
#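 Chicken DT40 Tdp1-/- cells complemented with human TDP1, 400 cells/well, exposed to compounds plus 20 nM camptothecin for at least 48 h at 37 C; viability read as ATP content by CellTiter-Glo luminescence.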
# HT1080 IDH1KD tx: toxicity to HT-1080 IDH1 knockdown cells (counter line); HT-1080 IDH1 knockdown viability, ATP luminescence, 48 h; Potency, µM (titrated, usually from 46.1 µM), hits mostly cytotoxic; hit rate 2% among 360,000; AID 686971
#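 % activity derives from luminescence (CellTiter-Glo), normalised to DMSO and no-cell wells. HT-1080-IDH1KD cells, 750/well, had 48 h compound exposure at 37 °C.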
# TGFb inhibitor: TGF-b pathway inhibition | HepG2 CAGA-GFP TGF-b/SMAD3 reporter, GFP fluorescence, 18 h; TGF-beta stimulated, 500 pg/mL final | Potency, µM (highest dose often 46.1 µM), actives largely listed as inhibitors | hit rate 1.2% among 410,000; also: nearly all actives have a fitted effect of over 65% in size
#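 Inhibition was scored as loss of TGF-beta-induced (500 pg/mL final, 18 hours, 37 degrees C) GFP in HEPG2 cells carrying a CAGA-GFP reporter, in DMEM with 1% FBS. Well GFP was summed per cell; Activity was normalised to unstimulated and stimulated DMSO wells, then concentration-response fitting.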
# DT40 TDP1 no CPT: qHTS for Inhibitors of human tyrosyl-DNA phosphodiesterase 1 (TDP1): qHTS in cells in absence of CPT. hit rate 15% among 420,000. DT40 Tdp1-/- hTDP1 cells, no CPT, ATP luminescence, 48 h. AID 686978, 2013. Potency, µM (doses to about 46.2 µM), hits mostly inhibitors; also: nearly all actives have a fitted effect of over 55% in size
#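 Readout: luminescence from CellTiter-Glo after 30 min in the dark at RT. Cells: DT40 Tdp1-/- with stable hTDP1, 400/well. Exposure: compounds alone, ≥48 hr, 37 °C.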
# HT1080NT lethal: kills 2HG-producing HT-1080-NT fibrosarcoma cells. HT-1080-NT fibrosarcoma viability, CellTiter-Glo ATP luminescence, 48 h. Potency, µM (titrated, usually from 46.1 µM), actives largely listed as cytotoxic. hit rate 1.6% among 360,000. AID 686970;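 also: NT is the 2HG producing partner of a matched IDH1 knockdown line; nearly all actives have a fitted effect of over 55% in size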
#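 Read-out is CellTiter-Glo luminescence after 10 minutes at room temperature, following 48 hours' compound treatment of HT-1080-NT cells (750 cells/well, RPMI, 5% FBS, 37 degrees C).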
# HepG2 viability: counter-screen for TGF-b inhibitors: cytotoxicity in HepG2 cells; HepG2 CAGA-GFP viability, ATP luminescence, 18 h; hit rate 0.76% among 410,000; Potency, µM (series often up to 46.1 µM), hits mostly cytotoxic
#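 CellTiter-Glo luminescence gave cytotoxicity after 18 hours at 37 degrees C. The cells were HepG2 CAGA-GFP in 1% FBS DMEM, stimulated with 500 pg/mL TGF-beta after compound addition. %Activity was normalised to no-cell wells (complete cell-killing) and DMSO (no toxicity), and curves were fitted and classified.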
# Hits are given with their value; – = inactive; ? = inconclusive; · = no result shown; [ ] = dose if it differs, or a comment. Calls follow the shape of the dose curve; as a rule, active = well fitted curve in the direction sought with a large enough effect; inconclusive = small, poorly fitted or top-dose-only effect, or another doubt; inactive = no such curve, though single readings can be large; an effect the other way counts as inactive or inconclusive.
SMILES,TDP1 cell CPT,HT1080 IDH1KD tx,TGFb inhibitor,DT40 TDP1 no CPT,HT1080NT lethal,HepG2 viability
COCCc1ncc(CN2CCCC(C(=O)Nc3cccc(-c4cccc(C)c4)c3)C2)cn1 (stereo not drawn),?,?,–,23µM,?,–
Clc1ccccc1-c1nc(Nc2ccccc2)nc2ccc(Br)cc12,?,·,?,18µM,·,–
O=C(CSC1=NNC(c2ccccn2)S1)Nc1cccc(Cl)c1 (stereo not drawn),1.8µM,?,–,1.8µM,?,–
O=C(NCc1ccccc1F)c1ccc(CSc2nc3cccnc3n2Cc2ccccc2)cc1,–,·,–,–,·,–
COc1ccccc1CNC(=O)CCCn1c(=O)c2cccn2c2ccccc21,?,·,·,29µM,·,–
O=C(CNS(=O)(=O)c1ccc(Br)cc1Cl)OCC(=O)c1ccc[nH]1,–,–,–,–,–,–
OC(c1cc(F)cc(Cl)c1)c1ncc(-c2ccc(Cl)cc2)[nH]1 (stereo not drawn),18.4µM,?,?,?,?,–
COc1cccc(-c2ccc(NC(=O)C3CCCN(Cc4nccn4C)C3)cc2)c1 (stereo not drawn),?,–,–,?,–,–
COc1ccc(C(C)=O)cc1CC1(C)C(=O)Nc2ccc(-c3cccc(C(F)(F)F)c3)cc21 (stereo not drawn),?,?,16µM,?,?,–
Cc1ccc(OCC(=O)Nc2ccc(-c3nc4ccc(C)cc4o3)cc2)cc1,16µM,·,–,18µM,·,–
COc1ccc(C)cc1S(=O)(=O)Nc1ccc2c(c1)OCO2,–,–,–,–,–,–
CC(C)C(=O)Nc1ncc2c(n1)CC(c1cccs1)CC2=O (stereo not drawn),–,–,–,–,–,–
Cc1ccc(/C=C/C(=O)c2nc3ccccc3[nH]2)cc1,20.6µM,–,?,16.4µM,–,–
Cc1ccc(-n2nnnc2Sc2nc([N+](=O)[O-])nn2C)c(C)c1,16µM,–,?,?,–,–
COc1ccc(-c2ccc(SCC(=O)c3ccc(F)cc3)nn2)cc1OC,?,–,–,?,–,–
CC[C@@]1(c2ccccc2)C(=O)N(C(=O)OC)N1C(=O)OC,8.2µM,–,–,?,–,–
CN1CCN(c2ccc(CNS(=O)(=O)c3ccc(F)cc3Cl)cc2)CC1,18µM,–,–,?,–,–
O=C(O)C1=C(CSc2nnnn2CS(=O)(=O)O)CS[C@@H]2[C@H](NC(=O)[C@H](O)c3ccccc3)C(=O)N12,–,·,·,–,·,·
COc1cccc(/C=C2\Oc3cc(OCC(=O)N4Cc5ccccc5C[C@H]4C(=O)O)ccc3C2=O)c1,–,–,–,?,–,–
CCOC(=O)c1ccc(Nc2cc(-c3ccccc3)nc(C)n2)cc1,–,·,–,?,·,–
CCN(CC)S(=O)(=O)c1cccc(NC(=O)COc2ccc(F)cc2Br)c1,?,–,–,?,–,–
CC1CCCCC1NC(=O)C1CCN(c2c3c(nc4ncnn24)CCC3)CC1 (stereo not drawn),–,–,–,11.6µM,–,–
Oc1cccc2ccc(/C=C/c3cccs3)nc12,15.8µM,11.2µM,?,14.1µM,?,–
CC(C)Oc1ccc(C(=O)Nc2c3c(nn2-c2ccccc2)CS(=O)(=O)C3)cc1,?,–,–,–,–,–
CC(C)N(C(=O)COC(=O)[C@H](C)NC(N)=O)c1ccccc1,–,–,–,–,–,–
SMILES,TDP1 cell CPT,HT1080 IDH1KD tx,TGFb inhibitor,DT40 TDP1 no CPT,HT1080NT lethal,HepG2 viability
O=C(NNC(=O)c1ccc(-c2ccc([N+](=O)[O-])cc2)o1)c1ccncc1,–,–,–,–,–,–
COc1ccc(CCn2cc(C#N)c(=O)[nH]c2=O)cc1OC,–,–,–,–,–,–
Cc1cc(NC(=O)CSCC(=O)Nc2cc(Cl)ccc2N2CCN(C)CC2)no1,–,–,–,–,–,–
COc1ccccc1CNC(=O)[C@H](C)N1C(=O)N2CCc3c([nH]c4ccccc34)[C@@]2(C)C1=O,29µM,–,?,18µM,–,–
C#CCOCCOCCOCCNc1nc(N2CCOCC2)nc(N2CCN(C(=O)CCCCCCCCCCNC(=O)[C@@H](CCSC)n3cc(CCO)nn3)CC2)n1,?,–,–,?,–,–
c1ccc(C(CN2CCCCC2)Oc2ccccn2)cc1 (stereo not drawn),–,–,–,–,–,–
CCCCNC(=O)c1cc2nc(-c3ccc(OC)cc3)cc(C(F)(F)F)n2n1,?,–,–,26µM,–,–
Cc1cc(N2CCOCC2)nc2ccc(NC(=S)NCCN(C)C)cc12,–,–,–,–,–,–
O=C(Oc1c(CN2CCOCC2)cc(Cl)c2cccnc12)c1ccc(F)cc1,4.6µM,?,?,5.2µM,?,–
O=C(NCCO)C(=O)NCC(c1ccc2c(c1)OCO2)N1CCOCC1 (stereo not drawn),–,·,–,–,·,–
CCOC(=O)N1CCC(N2CCCC(C(=O)c3cc(C)c(OC)c(C)c3)C2)CC1 (stereo not drawn),–,–,–,–,–,–
Cc1ccc2c(c1)N(CC(=O)N1CCCC1)C(=O)C(C)O2 (stereo not drawn),–,–,–,–,–,–
O=C(/C=C/c1ccnc2ccccc12)c1cccs1,4.6µM,18µM,?,13µM,18µM,5.6µM
CC1Cc2ccccc2N1C(=O)CCn1c(=O)sc2ccccc21 (stereo not drawn),?,–,–,16µM,–,–
O=c1c(Cl)c(N2CCC3(CC2)OCCO3)cnn1C12CC3CC(CC(C3)C1)C2,?,–,–,13µM,–,–
O[C@H]1CN(CC2CCCCC2)[C@@H](c2ccc(Cl)cc2)C[C@@H]1n1cc(-c2ccc(F)cc2)nn1,?,–,–,21µM,–,–
CCCCCC1Nc2cc(C(F)(F)F)c(S(N)(=O)=O)cc2S(=O)(=O)N1 (stereo not drawn),–,·,·,–,·,·
CCOC(=O)c1sc(NC(=O)c2nc(SCC)ncc2Cl)c(C(=O)OCC)c1C,–,·,–,–,·,–
CCOC(=O)c1sc(-c2ccc(Cl)cc2Cl)nc1O,25.9µM,–,–,18.4µM,–,–
Cc1nc(SCC(=O)Nc2nc3ccccc3s2)c(C#N)c(C)c1C,?,?,–,?,–,–
COc1cc(N)c(Cl)cc1C(=O)OCC(=O)NCc1cccs1,–,–,–,–,–,–
CCOC(=O)[C@]12CCCC=C1N(Cc1ccc(Cl)cc1Cl)C(=O)[C@H](CC(=O)N1CCN(C(=O)C3CC3)CC1)C2,?,–,·,?,–,·

# Screening data (PubChem BioAssay)
